From paper PMC7819943, “Rice protein-binding microarrays: a tool to detect cis-acting elements near promoter regions in rice” come the findings set out here.

Over roughly 68,000 sequences, “fluorescence intensity (a.u.)” has its median near 9,100; the highest 2% begin near 16,000. The sample as a whole holds a higher share of the highest values than the screen did.

The target of the experiment is OsWRKY34 (Oryza sativa, UniProt Q0JBA9 1-250). The experiment is described as follows: protein-binding microarray (RPBM); PBS, 2% BSA, 51.3 ng/ul salmon testes DNA, 50 uM zinc acetate, 200 nM TF, 25 C, 1 h; high values mean tight binding. The note with it: protein: recombinant; tags: N-terminal polyhistidine and DsRed monomer fusion (pET32a); label: CyDye5-dUTP incorporated in the synthesized complementary strand; 3' TTTTT single-stranded linker to array surface; dsDNA, one strand shown. An outline of the steps: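 Polyhistidine-tagged DsRed fusions of transcription factors, joined at the N-terminus, were expressed in E. coli BL21-CodonPlus and isolated on Ni–NTA. They were incubated at 200 nM for 1 h at 25 °C on a custom Agilent array, double-stranded and BSA-blocked, in PBS with 2% BSA, salmon testes DNA and 50 µM zinc acetate. The binding signal is per-feature fluorescence intensity (arbitrary units) read on an Axon 4000B scanner after washing.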
Chain of OsWRKY34 (Q0JBA9 entry or part of it): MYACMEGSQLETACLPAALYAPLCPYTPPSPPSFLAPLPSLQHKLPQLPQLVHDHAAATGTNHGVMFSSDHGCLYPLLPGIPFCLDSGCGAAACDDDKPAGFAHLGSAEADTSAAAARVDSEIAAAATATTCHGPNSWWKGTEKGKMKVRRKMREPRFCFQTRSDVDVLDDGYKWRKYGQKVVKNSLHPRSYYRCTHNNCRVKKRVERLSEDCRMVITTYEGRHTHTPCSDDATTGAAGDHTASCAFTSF
Regarding “GTACACCGAAAGAAACCAACTCGTGTCCATCCATCCGTCTCGGAGTCACCTAGTGCAG”, the binding signal was 8070 fluorescence intensity (a.u.).
Then “GCTTCTCCATCTCGCATCTGCTGCCTCCTAATTTGCTTCGCGGAGTCACCTAGTGCAG”, with 10000 fluorescence intensity (a.u.); and “GGCGAGGGGAGAAGAGAAGAGGTGGGTGAGGTGGGGTTTCCGGAGTCACCTAGTGCAG”, with 12800 fluorescence intensity (a.u.); and “TTTAATATATAACACCGTTGACTTTTTATCAAACGTTTGACGGAGTCACCTAGTGCAG”, with 23400 fluorescence intensity (a.u.).
Then “AGTTGTCCTGCTTTTTTGCTTTCCTAATCTGTTTCCATTTCGGAGTCACCTAGTGCAG”, with 13300 fluorescence intensity (a.u.).
Then “GTGGGGCTCGGGTTCCGGCCGGTGTAGGGGAGGGGAGATGCGGAGTCACCTAGTGCAG”, with 15700 fluorescence intensity (a.u.).
For the sequence “CTTCTTCTATATCTGTAATCTTTCCTTATCTCCTCCCATGCGGAGTCACCTAGTGCAG”, the binding signal was 8520 fluorescence intensity (a.u.).
Then “ACTTGATGTTCTTTCGTTCTTTCCTGCGAAAACGTCAGGCCGGAGTCACCTAGTGCAG”, with 25600 fluorescence intensity (a.u.); and “TTGACCTTTTTAAAACATTTTTGACCGTTCGTCTTATTCACGGAGTCACCTAGTGCAG”, with 10600 fluorescence intensity (a.u.); and “CCCAGGTAGGATATGTGTATGTGTTTATATGGGTGAGTCTCGGAGTCACCTAGTGCAG”, with 9300 fluorescence intensity (a.u.).
For “GGTGACGGCGGCTGTCTTCTTCGTAGGGTGCGGGGTGGCTCGGAGTCACCTAGTGCAG” the value was 8880 fluorescence intensity (a.u.).
Then “GTATGCCATTCGCCCAAGATGCTTTTGCTTCGCATGGACCCGGAGTCACCTAGTGCAG”, with 8540 fluorescence intensity (a.u.); and “CCCTTTTTTATACCGTGGCATATCTCTCTGCATTTAATCTCGGAGTCACCTAGTGCAG”, with 13700 fluorescence intensity (a.u.); and “CACCCACCAAGTACTCTTTTTACTTTTACCACAGCGCATACGGAGTCACCTAGTGCAG”, with 9050 fluorescence intensity (a.u.).
As for “TTGTGGATTTTTTTTTTTTGAGAGGGATGGGTGTTTGATTCGGAGTCACCTAGTGCAG”, the binding signal was 10900 fluorescence intensity (a.u.).
Then “TAGGTCTGCTTCAGAGATGGGGTTAGGGTTAGATTTGTTCCGGAGTCACCTAGTGCAG”, with 14000 fluorescence intensity (a.u.); and “TAAAGCTTTATATAGCTGGCCCGCTGACTTTTTTATATATCGGAGTCACCTAGTGCAG”, with 9020 fluorescence intensity (a.u.); and “CATTTAATCTCCTCGTTACCGCTCAATTAACGCACCGATTCGGAGTCACCTAGTGCAG”, with 8880 fluorescence intensity (a.u.).
For the sequence “TTTTTTTTTTATCCGTCCCTACTCCTCGCACCTTAAAAATCGGAGTCACCTAGTGCAG”, the binding signal is 10300 fluorescence intensity (a.u.).
Consider “ATGACATACTAATAGATGATACTATTGACTTTTTTTCTATCGGAGTCACCTAGTGCAG”, for which the binding signal was 9980 fluorescence intensity (a.u.).
On to “ACACCGTTGACTTTTTAGCACGTGTTTGACCGTTCACCTTCGGAGTCACCTAGTGCAG”, for which the binding signal was 26900 fluorescence intensity (a.u.).
For “TCCTTCTCTGACTCTGTCTTGGCCATCCTATTCCTAGCTCCGGAGTCACCTAGTGCAG” the value was 10600 fluorescence intensity (a.u.).
Then “TAAGATGTTTTGACTTTGGTCAAAGTCAAACTACTTTGAGCGGAGTCACCTAGTGCAG”, with 13200 fluorescence intensity (a.u.); and “ATATCTGTTTTTACGGTTCGAGGACGTTTTTATATCCGATCGGAGTCACCTAGTGCAG”, with 8940 fluorescence intensity (a.u.).
For “CTCGCGCGTGCCCGCCTCTGCTGTTCTTTCTCTCGCCCTCCGGAGTCACCTAGTGCAG” the value was 11400 fluorescence intensity (a.u.); for “GGTTTAGGCTGTGTTTAGTTCTTTTTTTAATTTTTTTTAACGGAGTCACCTAGTGCAG”, 16500 fluorescence intensity (a.u.).
With “GCCTGCCTGTCTGCCTCCGCGTCTTTTCTGCTGCCCACATCGGAGTCACCTAGTGCAG”, the binding signal was 19500 fluorescence intensity (a.u.).
Then “AAACGAATAGTCAAACGTTGATCGAAAAGTCAACGGCGTCCGGAGTCACCTAGTGCAG”, with 19300 fluorescence intensity (a.u.); and “CGCTCACTCGTCTCCTCTCGGTTTCTTTCTCTCTCTCTCTCGGAGTCACCTAGTGCAG”, with 8160 fluorescence intensity (a.u.); and “CGCCGGTTGCTTCCATATACTCTGCTCCTTTTTTTTCTATCGGAGTCACCTAGTGCAG”, with 9240 fluorescence intensity (a.u.).
For “CCTCTTCTCCTTCGGTGTGTTCGTCGATGTGCTTTGCTGACGGAGTCACCTAGTGCAG” the value was 8580 fluorescence intensity (a.u.); for “CACCAAGCAGTCCCCTGTGTTCATCTTCTGAAGTCTGATTCGGAGTCACCTAGTGCAG”, 8360 fluorescence intensity (a.u.).
For “CCGTTGGCTTTTTTAAACATGTTTGACCGTTTATTTTATTCGGAGTCACCTAGTGCAG” the value was 14100 fluorescence intensity (a.u.).
“AATATTCGACGCCGTTCACTTTTTTAAATATGTTTGACCACGGAGTCACCTAGTGCAG”: the binding signal was 9820 fluorescence intensity (a.u.).
For “CCCTCCGTTTCAAAATGTTTGACACCGTTGACTTTTTAATCGGAGTCACCTAGTGCAG” the value was 14900 fluorescence intensity (a.u.).
Then “CCATCGTTTCTCCCCGACGCCCTCGCCATCCTCCTCGCCACGGAGTCACCTAGTGCAG”, with 10500 fluorescence intensity (a.u.); and “CCGGTGATGTTTTTATTTTTCTTCCGGTTCTTTTTCTCAACGGAGTCACCTAGTGCAG”, with 12300 fluorescence intensity (a.u.).
For “GGTTTCAAGAAAAGGAAAAGAAAAACTAAACGTAGTATAACGGAGTCACCTAGTGCAG” the value was 11300 fluorescence intensity (a.u.); for “CTACCTCCATATTTTAATGTATGACGCCGTTGACTTTTTGCGGAGTCACCTAGTGCAG”, 37500 fluorescence intensity (a.u.); for “TCCGACATGCTGCCCTCGATCGAGCTCATCCATCGGCCCTCGGAGTCACCTAGTGCAG”, 9550 fluorescence intensity (a.u.).
As to “ATCTAGGATACCGTTGACTTTTCGTACTAACATTTGACGTCGGAGTCACCTAGTGCAG”, the binding signal is 32800 fluorescence intensity (a.u.).
Then “TTTCTTTTCATATATTTTTGTTTATTTTCTCTCATTTCTCCGGAGTCACCTAGTGCAG”, with 11300 fluorescence intensity (a.u.); and “TTCGTTGTTGGTGGTGGTGGCGGGCGGAAGATGCGGTTGCCGGAGTCACCTAGTGCAG”, with 10000 fluorescence intensity (a.u.); and “ATGTACGACGCTATTGACTTTTTAACCAACGTTTGACTATCGGAGTCACCTAGTGCAG”, with 11000 fluorescence intensity (a.u.).
“AGCGCGCGCAGCTTTGCAGGCGTGGTCGGGGTCGTTGTGCCGGAGTCACCTAGTGCAG”: the binding signal is 9700 fluorescence intensity (a.u.).
For the sequence “TAGATGAAATGGGTTGGGTTGATTTGGGTTGAAATATGATCGGAGTCACCTAGTGCAG”, the binding signal was 21800 fluorescence intensity (a.u.).
For “CTATATTCGAGGGAGTCCTTGTGGACTTTTTCCTTCTTTCCGGAGTCACCTAGTGCAG” the value was 9390 fluorescence intensity (a.u.).
